From PubChem BioAssay (Tox21)
Results filed as inconclusive are left out. A number with no mark means an inactive call. Calls come from the whole dose curve; as a rule, active = well fitted activation curve with a large enough effect in the repeat runs; inconclusive = weak or mixed curves; inactive = flat fitted curve, though single readings scatter.

experiment: A CellTox Green Cytotoxicity Assay to monitor cytotoxicity in HEK293 cells - 8 hour (AID 1224884); conditions: CellTox Green fluorescence; series mostly up to 76.8 µM; cytotoxicity increase: at the top concentration; note: nearly all actives have a fitted effect of over 35% in size
From the text: National Center for Advancing Translational Sciences [NCATS]
NIH Chemical Genomics Center [NCGC]
U.S. Environmental Protection Agency [EPA]
National Institutes of Environmental Health Sciences [NIEHS]
National Toxicology Program [NTP]
Cell-based models are critical for drug discovery. Determining the natural cytotoxic effects resulting from test compounds is an essential research activity. A CellTox Green Cytotoxicity Assay to monitor cytotoxicity in real time of continues cell culture during 40 hours of the compound treatment was used to screen Tox21 10K library compounds in Hek293 cells. CellTox Green Cytotoxicity Assay is a nonlytic, homogeneous, biofluorescent method to measure cytotoxicity in cell culture after experimental manipulation. The assay system uses a proprietary asymmetric cyanine dye that is excluded from viable cells but preferentially stains the dead cell's DNA. […] Viable cells produce no appreciable increases in fluorescence. Therefore, the fluorescence signal produced by the binding interaction with dead cell DNA is proportional to cytotoxicity.
The mixture of Hek293 cell suspension and reagents were dispensed at 600cells/6 ul/well in 1536-well tissue culture treated black solid bottom plates using a Multidrop dispenser. After the assay plates were incubated at a 37 C/5% CO2 incubator for 5 hours, 23 nL of compounds dissolved in DMSO, positive and negative controls was transferred to the assay plate by a pintool work station. The plates were incubated at 37 C for 40 hours. The fluorescence intensity were measured at 0h, 8h, 16h, 24h, 32h and 40h time points using ViewLux plate reader during compound treatment.
% is set by controls: 0 for no effect and ±100 for the full control effect.

First: CCOc1c(N2CCOCC2)cnn(C)c1=O
Second: COc1cc(C(=O)OC(COCCC(C)C)CN2CCOCC2)cc(OC)c1OC (stereo not given)
The “cytotoxicity increase” value of the first is lower: -13.6% [at 35.3 µM] for the first, -11% [at 35.3 µM] for the second.

First: CCCCS(=O)(=O)N[C@@H](Cc1ccc(OCCCCC2CCNCC2)cc1)C(=O)O
Second: COc1cc(C(=O)NCc2ccc(OCCN(C)C)cc2)cc(OC)c1OC
The “cytotoxicity increase” value of the first is higher: -4.89% [at 35.3 µM] for the first, -16.7% [at 35.3 µM] for the second.

Compared with `CC(=O)OCC(=O)[C@@]1(O)[C@H](C)C[C@H]2[C@@H]3CCC4=CC(=O)C=C[C@]4(C)[C@@]3(F)[C@@H](O)C[C@@]21C`, `CO[C@@]1(NC(=O)CSC[C@@H](N)C(=O)O)C(=O)N2C(C(=O)O)=C(CSc3nnnn3C)CS[C@@H]21` is higher in “cytotoxicity increase” value: -3.34% [at 35.3 µM] for the first, 4.34% [at 35.3 µM] for the second.

Compared with `CC(N)C12CC3CC(CC(C3)C1)C2` (stereo not given), `C=C(C)C(=O)OCC(O)CO` (stereo not given) is higher in “cytotoxicity increase” value: -7.75% [at 35.3 µM] for the first, -0.269% [at 35.3 µM] for the second.

Going from `NC(=O)N[C@@H](CCC(=O)O)C(=O)O` to `O=C(O)CNC(=O)c1ccccc1`, the “cytotoxicity increase” value falls from -1.96% [at 35.3 µM] to -15.5% [at 35.3 µM].

Compared with `Nc1ccncc1N`, `O=C(O)CCCC[P+](c1ccccc1)(c1ccccc1)c1ccccc1` is higher in “cytotoxicity increase” value: -0.25% [at 35.3 µM] for the first, 1.47% [at 35.3 µM] for the second.

Going from `CCCCCCCCN1CCCC1=O` to `CCCCCCC1CCC(=O)O1` (stereo not given), the “cytotoxicity increase” value falls from 1.29% to -11.8%.

First: C=C[Si](OC(C)=O)(OC(C)=O)OC(C)=O
Second: CC(C)(CCC(=O)O)C(=O)O
The “cytotoxicity increase” value of the first is higher: -0.0476% for the first, -9.39% for the second.

First: CCOC(=O)c1ccccc1
Second: CCOC(=O)C1=NOC(c2ccccc2)(c2ccccc2)C1
The “cytotoxicity increase” value of the first is higher: 0.767% for the first, -11.9% for the second.

First: CO[Si](C)(OC)c1ccccc1
Second: CC(=O)c1ccccc1[N+](=O)[O-]
The “cytotoxicity increase” value of the first is higher: 5.72% for the first, 4.31% for the second.

Going from `CN1C(C)(C)CC(O)CC1(C)C` to `CC(C)C1CCC(O)CC1` (stereo not given), the “cytotoxicity increase” value falls from -2.28% to -6.25%.

Compared with `C=CCCC(=O)O`, `N[C@@H](CCC(=O)O)C(=O)O` is lower in “cytotoxicity increase” value: 13.6% for the first, -3.87% for the second.

First: O=C(O)CCSCCC(=O)O
Second: O=CN(CCO)CCO
The “cytotoxicity increase” value of the first is lower: -4.72% for the first, -0.692% for the second.

Compared with `O=C1CCCCCCCCCCCCCCO1`, `C=CN1CCCCCC1=O` is higher in “cytotoxicity increase” value: -3.09% for the first, 2.57% for the second.

Compared with `CC(C)=CCC/C(C)=C/C#N`, `CC(C)CC(C)(N)C#N` (stereo not given) is higher in “cytotoxicity increase” value: -2.74% for the first, 22.9% for the second.

Compared with `COC(=O)Nc1ccc(Cl)c(Cl)c1`, `Clc1cc(Cl)cc(Cl)c1` is lower in “cytotoxicity increase” value: -0.822% for the first, -2.95% for the second.

Going from `CCN(CC#N)c1cccc(C)c1` to `O=S(=O)(O)c1cccc(S(=O)(=O)O)c1`, the “cytotoxicity increase” value falls from 2.78% to -2.38%.

Compared with `CN(C)CCCCCCN(C)C`, `OCCCCCO` is lower in “cytotoxicity increase” value: -4.88% for the first, -9% for the second.

Going from `OCCc1ccccn1` to `CC1OC1C1CCC2(C)OC2C1` (stereo not given), the “cytotoxicity increase” value rises from -7.22% to 0.125%.

First: CC(C)C[C@@H](N)C(=O)O
Second: C[N+]1(CC2COC(c3ccccc3)(c3ccccc3)O2)CCCCC1 (stereo not given)
The cytotoxicity increase of the first is higher: -0.255% [at 15.8 µM] for the first, -4.15% [at 15.8 µM] for the second.
